Reference: PubChem BioAssay (Tox21)
Records with an inconclusive call do not appear. A call without a number means that no potency is given here. Active and inactive are the calls of the source. Calls come from the whole dose curve; as a rule, active = well fitted curve in the direction sought with a large enough effect in the repeat runs; inconclusive = weak or mixed curves; inactive = no such curve, though single readings can be large; an effect the other way counts as inactive or inconclusive.

test: qHTS assay for small molecule disruptors of the mitochondrial membrane potential (AID 720635); conditions: HepG2 mitochondrial membrane potential, Mito-MPS dye ratio; series mostly up to 83.2 µM; ratio activity, negative = MMP loss: at the top concentration; note: potency is the fitted concentration of half-maximal effect
Summary of the method: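 HepG2 cells (2,000/well) attached overnight at 37C, then took compound for 1 hr at 37C, 5% CO2. Mito-MPS dye was added for 30 min; fluorescence was read at 490/535 nm (monomers) and 540/590 nm (aggregates).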

| SMILES | Potency | ratio activity, negative = MMP loss |
| --- | --- | --- |
| Cc1ccccc1Cl | inactive | – |
| CCCCCCC(=O)O | inactive | – |
| COc1ccccc1[N+](=O)[O-] | inactive | – |
| Cc1ccccc1C=O | inactive | – |
| Nc1cccc(C(F)(F)F)c1 | inactive | – |
| CCCOC(=O)NCCCN(C)C | inactive | – |
| COc1ccc(N)c(OC)c1 | 54.5 µM (active) | – |
| Nc1nc(N)c2nc(-c3ccccc3)c(N)nc2n1 | inactive | – |
| Cc1ccc(Cl)cc1 | inactive | – |
| CC/C=C(\C(=O)N[C@@H]1C(=O)N2C(C(=O)OCOC(=O)C(C)(C)C)=C(COC(N)=O)CS[C@H]12)c1csc(N)n1 | – | 26.5% (inactive) |
| CC(C)=CCC/C(C)=C/C=O | – | 13.4% [at 95.3 µM] (inactive) |
| Cc1nnc(NS(=O)(=O)c2ccc(N)cc2)s1 | – | 8.54% (inactive) |
| CC(=O)OCc1ccc2c(c1)OCO2 | inactive | – |
| NC(=O)NC(N)=O | inactive | – |
| CC(=O)c1nccs1 | inactive | – |
| OCc1ccc(Cl)cc1Cl | inactive | – |
| CC1(C)C(=O)N(Cl)C(=O)N1Cl | inactive | – |
| CCc1cccc(CC)c1N | – | 14.5% [at 95.3 µM] (inactive) |
| O=C(O)Cc1c[nH]c2ccccc12 | inactive | – |

| SMILES | Potency | ratio activity, negative = MMP loss |
| --- | --- | --- |
| NC(=O)c1ncn([C@@H]2O[C@H](CO)[C@@H](O)[C@H]2O)n1 | inactive | – |
| CCCN(CCC)C(=O)SCC | – | 20.1% (inactive) |
| CCOC(=O)CC(=O)OCC | inactive | – |
| CCCCCCCCCCCCCC(=O)O | – | -13.2% (inactive) |
| CCCCCCCC(=O)O | inactive | – |
| O=C(c1ccccc1)c1ccc(O)c(O)c1O | 48.6 µM (active) | – |
| O=[N+]([O-])c1ccccc1C(F)(F)F | inactive | – |
| COc1ccc([C@@H]2CC(=O)c3c(O)cc(O[C@@H]4O[C@H](CO[C@@H]5O[C@@H](C)[C@H](O)[C@@H](O)[C@H]5O)[C@@H](O)[C@H](O)[C@H]4O)cc3O2)cc1OC | – | 14.9% (inactive) |
| CC(=O)OC(C)(C)C1CC=C(C)CC1 (centres undefined) | inactive | – |
| Cc1ccc(C(C)C)cc1 | – | 7.48% [at 95.3 µM] (inactive) |
| c1cnc2c(c1)ccc1cccnc12 | 30.6 µM (active) | – |
| Cc1cc(CC(=O)O)n(C)c1C(=O)c1ccc(Cl)cc1 | – | 23.3% (inactive) |
| C[Si](C)(C)N[Si](C)(C)C | inactive | – |
| OC[C@H]1O[C@@H](Oc2ccc(O)cc2)[C@H](O)[C@@H](O)[C@@H]1O | – | 19.5% (inactive) |
| CCCCCCCCC(=O)O | inactive | – |
| CCn1cc(C(=O)O)c(=O)c2cc3c(cc21)OCO3 | – | -10.8% (inactive) |
| Cc1cc(C)cc(O)c1 | – | -14.6% (inactive) |
| Cc1ccc([N+](=O)[O-])cc1N | – | 12.9% (inactive) |
| CC(C)(C)NC[C@H](O)COc1nsnc1N1CCOCC1 | – | 29.5% (inactive) |

test: qHTS assay to test for compound auto fluorescence at 590 nm (red) in HepG2 cells (AID 720674); conditions: HepG2 autofluorescence, red 540/590 nm, 1 h; series mostly up to 91.3 µM; fluorescence, relative to Rose Bengal: at the top concentration
Summary of the method: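 Compound auto-fluorescence is scored relative to Rose Bengal sodium, measured at 540/590 nm in live HepG2 cultures after 1 hr compound contact (37 C, 5% CO2).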

| SMILES | outcome |
| --- | --- |
| Cc1ccccc1Cl | inactive |
| CCCCCCC(=O)O | inactive |
| COc1ccccc1[N+](=O)[O-] | inactive |
| Cc1ccccc1C=O | inactive |
| Nc1cccc(C(F)(F)F)c1 | inactive |
| CCCOC(=O)NCCCN(C)C | inactive |
| COc1ccc(N)c(OC)c1 | inactive |
| Nc1nc(N)c2nc(-c3ccccc3)c(N)nc2n1 | inactive |
| Cc1ccc(Cl)cc1 | inactive |
| CC/C=C(\C(=O)N[C@@H]1C(=O)N2C(C(=O)OCOC(=O)C(C)(C)C)=C(COC(N)=O)CS[C@H]12)c1csc(N)n1 | inactive |
| CC(C)=CCC/C(C)=C/C=O | inactive |
| Cc1nnc(NS(=O)(=O)c2ccc(N)cc2)s1 | inactive |
| CC(=O)OCc1ccc2c(c1)OCO2 | inactive |
| NC(=O)NC(N)=O | inactive |
| CC(=O)c1nccs1 | inactive |
| OCc1ccc(Cl)cc1Cl | inactive |
| CC1(C)C(=O)N(Cl)C(=O)N1Cl | inactive |
| CCc1cccc(CC)c1N | inactive |
| O=C(O)Cc1c[nH]c2ccccc12 | inactive |

| SMILES | outcome |
| --- | --- |
| NC(=O)c1ncn([C@@H]2O[C@H](CO)[C@@H](O)[C@H]2O)n1 | inactive |
| CCCN(CCC)C(=O)SCC | inactive |
| CCOC(=O)CC(=O)OCC | inactive |
| CCCCCCCCCCCCCC(=O)O | inactive |
| CCCCCCCC(=O)O | inactive |
| O=C(c1ccccc1)c1ccc(O)c(O)c1O | inactive |
| O=[N+]([O-])c1ccccc1C(F)(F)F | inactive |
| COc1ccc([C@@H]2CC(=O)c3c(O)cc(O[C@@H]4O[C@H](CO[C@@H]5O[C@@H](C)[C@H](O)[C@@H](O)[C@H]5O)[C@@H](O)[C@H](O)[C@H]4O)cc3O2)cc1OC | inactive |
| CC(=O)OC(C)(C)C1CC=C(C)CC1 (centres undefined) | inactive |
| Cc1ccc(C(C)C)cc1 | inactive |
| c1cnc2c(c1)ccc1cccnc12 | inactive |
| Cc1cc(CC(=O)O)n(C)c1C(=O)c1ccc(Cl)cc1 | inactive |
| C[Si](C)(C)N[Si](C)(C)C | inactive |
| OC[C@H]1O[C@@H](Oc2ccc(O)cc2)[C@H](O)[C@@H](O)[C@@H]1O | inactive |
| CCCCCCCCC(=O)O | inactive |
| CCn1cc(C(=O)O)c(=O)c2cc3c(cc21)OCO3 | inactive |
| Cc1cc(C)cc(O)c1 | inactive |
| Cc1ccc([N+](=O)[O-])cc1N | inactive |
| CC(C)(C)NC[C@H](O)COc1nsnc1N1CCOCC1 | inactive |

test: qHTS assay to test for compound auto fluorescence at 535 nm (green) in HepG2 cells (AID 720675); conditions: green autofluorescence 485/535 nm, 1 h; series mostly up to 91.3 µM; fluorescence, % of fluorescein control: at the top concentration

| SMILES | outcome |
| --- | --- |
| Cc1ccccc1Cl | inactive |
| CCCCCCC(=O)O | inactive |
| COc1ccccc1[N+](=O)[O-] | inactive |
| Cc1ccccc1C=O | inactive |
| Nc1cccc(C(F)(F)F)c1 | inactive |
| CCCOC(=O)NCCCN(C)C | inactive |
| COc1ccc(N)c(OC)c1 | inactive |
| Nc1nc(N)c2nc(-c3ccccc3)c(N)nc2n1 | inactive |
| Cc1ccc(Cl)cc1 | inactive |
| CC/C=C(\C(=O)N[C@@H]1C(=O)N2C(C(=O)OCOC(=O)C(C)(C)C)=C(COC(N)=O)CS[C@H]12)c1csc(N)n1 | inactive |
| CC(C)=CCC/C(C)=C/C=O | inactive |
| Cc1nnc(NS(=O)(=O)c2ccc(N)cc2)s1 | inactive |
| CC(=O)OCc1ccc2c(c1)OCO2 | inactive |
| NC(=O)NC(N)=O | inactive |
| CC(=O)c1nccs1 | inactive |
| OCc1ccc(Cl)cc1Cl | inactive |
| CC1(C)C(=O)N(Cl)C(=O)N1Cl | inactive |
| CCc1cccc(CC)c1N | inactive |
| O=C(O)Cc1c[nH]c2ccccc12 | inactive |

| SMILES | outcome |
| --- | --- |
| NC(=O)c1ncn([C@@H]2O[C@H](CO)[C@@H](O)[C@H]2O)n1 | inactive |
| CCCN(CCC)C(=O)SCC | inactive |
| CCOC(=O)CC(=O)OCC | inactive |
| CCCCCCCCCCCCCC(=O)O | inactive |
| CCCCCCCC(=O)O | inactive |
| O=C(c1ccccc1)c1ccc(O)c(O)c1O | inactive |
| O=[N+]([O-])c1ccccc1C(F)(F)F | inactive |
| COc1ccc([C@@H]2CC(=O)c3c(O)cc(O[C@@H]4O[C@H](CO[C@@H]5O[C@@H](C)[C@H](O)[C@@H](O)[C@H]5O)[C@@H](O)[C@H](O)[C@H]4O)cc3O2)cc1OC | inactive |
| CC(=O)OC(C)(C)C1CC=C(C)CC1 (centres undefined) | inactive |
| Cc1ccc(C(C)C)cc1 | inactive |
| c1cnc2c(c1)ccc1cccnc12 | inactive |
| Cc1cc(CC(=O)O)n(C)c1C(=O)c1ccc(Cl)cc1 | inactive |
| C[Si](C)(C)N[Si](C)(C)C | inactive |
| OC[C@H]1O[C@@H](Oc2ccc(O)cc2)[C@H](O)[C@@H](O)[C@@H]1O | inactive |
| CCCCCCCCC(=O)O | inactive |
| CCn1cc(C(=O)O)c(=O)c2cc3c(cc21)OCO3 | inactive |
| Cc1cc(C)cc(O)c1 | inactive |
| Cc1ccc([N+](=O)[O-])cc1N | inactive |
| CC(C)(C)NC[C@H](O)COc1nsnc1N1CCOCC1 | inactive |
